Experimental data: PubChem BioAssay (Tox21)
Records with an inconclusive call do not appear. Calls of active or inactive are those of the source. Unless noted, the call rests on the fitted dose curve; in most records, active means well fitted curve in the direction sought with a large enough effect in the repeat runs; inconclusive means weak or mixed curves; inactive means no such curve, though single readings can be large; an effect the other way counts as inactive or inconclusive.

How the values were obtained:
[1] = qHTS assay to identify small molecule agonists of the estrogen receptor alpha (ER-alpha) signaling pathway in the presence of an antagonist - cell viability counter screen (AID 1259386);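 further: series mostly up to about 92 µM; cells exposed to compounds for 22 h at 37 °C before the viability read; nearly all actives have a fitted effect of over 30% in size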
Outline: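 ICI-182,780 at 10.0nM final accompanies the compound titration (15 concentrations, 22hr, 37C) on VM7Luc4E2 cells. The CellTiter-Fluor fluorescence readout runs in the same wells as the luciferase assay.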

[2] = target: Progesterone receptor (Homo sapiens) (UniProt P06401); assay: qHTS assay to identify small molecule agonists of the progesterone receptor (PR) signaling pathway (AID 1346784; calls by dose curve; further: nearly all actives have a fitted effect of over 30% in size)
Sequence of Progesterone receptor (Homo sapiens) (P06401 whole entry, looked up): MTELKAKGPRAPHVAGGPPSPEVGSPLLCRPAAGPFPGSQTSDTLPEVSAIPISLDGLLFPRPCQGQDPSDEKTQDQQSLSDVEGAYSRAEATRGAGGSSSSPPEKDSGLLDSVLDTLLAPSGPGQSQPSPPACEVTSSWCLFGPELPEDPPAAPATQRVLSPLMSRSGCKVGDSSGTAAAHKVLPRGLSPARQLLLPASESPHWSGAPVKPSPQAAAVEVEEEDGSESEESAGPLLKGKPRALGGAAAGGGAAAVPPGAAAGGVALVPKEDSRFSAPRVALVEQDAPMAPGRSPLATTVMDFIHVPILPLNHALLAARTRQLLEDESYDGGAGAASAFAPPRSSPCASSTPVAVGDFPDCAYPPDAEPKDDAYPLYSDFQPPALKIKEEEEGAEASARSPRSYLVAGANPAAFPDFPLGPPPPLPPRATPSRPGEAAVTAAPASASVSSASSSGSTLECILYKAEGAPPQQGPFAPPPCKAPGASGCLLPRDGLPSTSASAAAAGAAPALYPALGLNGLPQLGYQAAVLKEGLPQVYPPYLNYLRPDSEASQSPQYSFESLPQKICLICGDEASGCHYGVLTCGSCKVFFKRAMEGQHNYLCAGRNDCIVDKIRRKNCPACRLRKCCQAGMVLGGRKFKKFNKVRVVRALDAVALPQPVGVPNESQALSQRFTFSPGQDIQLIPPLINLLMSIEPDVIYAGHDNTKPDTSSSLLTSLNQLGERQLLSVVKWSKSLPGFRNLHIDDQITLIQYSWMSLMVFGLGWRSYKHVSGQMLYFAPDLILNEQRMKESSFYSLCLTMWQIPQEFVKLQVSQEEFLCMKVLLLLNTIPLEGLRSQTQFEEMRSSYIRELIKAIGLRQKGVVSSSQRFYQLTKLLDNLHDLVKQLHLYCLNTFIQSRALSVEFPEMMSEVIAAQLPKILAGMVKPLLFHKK
Outline: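 Agonist mode, quantitative HTS format in a HEK 293T line expressing a UAS-controlled beta-lactamase reporter; 16 hr compound exposure at 37C in 2% charcoal-stripped FBS, then LiveBLAzer B/G FRET fluorescence.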

[3] = target: Progesterone receptor (Homo sapiens) (UniProt P06401); assay: qHTS assay to identify small molecule antagonists of the progesterone receptor (PR) signaling pathway (AID 1346795; active means well fitted inhibition curve with a large enough effect in the signal ratio in the repeat runs, not every such curve was filed as active; the % refers to the signal ratio)
Outline: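 HEK293T PR-UAS-bla reporter cells in charcoal-stripped serum (2%) received compound after a 6 hr settling period, followed by R5020 agonist at 1 nM final; 16 hr incubation preceded the FRET substrate step and fluorescence measurement.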

[4] = qHTS assay to identify small molecule antagonists of the progesterone receptor (PR) signaling pathway - cell viability counter screen (AID 1346798); further: series mostly up to about 92 µM; nearly all actives have a fitted effect of over 50% in size
Outline: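 Same-well multiplex: after 16 hr at 37C with compound and R5020 stimulation, HEK293T cells carrying a UAS-bla reporter received LiveBLAzer substrate (2 hr RT), then CellTiter-Glo (30 min RT) for luminescent viability.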

[5] = qHTS assay to identify small molecule antagonists of the TGF-beta/Smad signaling pathway - cell viability counter screen (AID 1346824); further: nearly all actives have a fitted effect of over 50% in size
Outline: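 SBE-bla HEK 293T cells, incubated overnight, then compound plus 0.25 ng/mL TGF-beta1 (stock added) for 5 hr at 37 C. Viability was read in the same wells by CellTiter-Glo luminescence after 30 min at room temperature.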

[6] = qHTS assay to identify small molecule agonists of the TGF-beta/Smad signaling pathway - cell viability counter screen (AID 1346829); further: top concentration of the series differs between compounds; nearly all actives have a fitted effect of over 45% in size
Outline: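 Luminescence from CellTiter-Glo, read after a 30 min room-temperature incubation, gives cell viability of SBE-bla HEK 293T cells treated 5 hr with compounds at 37 C.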

[7] = qHTS assay to identify small molecule agonists of the TGF-beta/Smad signaling pathway (AID 1346859; active means well fitted activation curve with a large enough effect in the signal ratio in the repeat runs, not every such curve was filed as active; the % refers to the signal ratio; further: series mostly up to about 77 µM)
Outline: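 Smad-responsive beta-lactamase reporter cells (HEK 293T) received compounds from DMSO stocks after overnight attachment, were incubated 5 hr, then treated 2 hr with FRET substrate before dual-emission fluorescence measurement (405 nm excitation).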

[8] = target: Thyrotropin-releasing hormone receptor (Homo sapiens) (UniProt P34981); assay: qHTS assay to identify small molecule antagonists of the thyrotropin-releasing hormone receptor (TRHR) signaling pathway (AID 1346877; active means well fitted inhibition curve with a large enough effect in the repeat runs, not every such curve was filed as active; further: series mostly up to about 51 µM)
Sequence of Thyrotropin-releasing hormone receptor (Homo sapiens) (P34981 whole entry, looked up): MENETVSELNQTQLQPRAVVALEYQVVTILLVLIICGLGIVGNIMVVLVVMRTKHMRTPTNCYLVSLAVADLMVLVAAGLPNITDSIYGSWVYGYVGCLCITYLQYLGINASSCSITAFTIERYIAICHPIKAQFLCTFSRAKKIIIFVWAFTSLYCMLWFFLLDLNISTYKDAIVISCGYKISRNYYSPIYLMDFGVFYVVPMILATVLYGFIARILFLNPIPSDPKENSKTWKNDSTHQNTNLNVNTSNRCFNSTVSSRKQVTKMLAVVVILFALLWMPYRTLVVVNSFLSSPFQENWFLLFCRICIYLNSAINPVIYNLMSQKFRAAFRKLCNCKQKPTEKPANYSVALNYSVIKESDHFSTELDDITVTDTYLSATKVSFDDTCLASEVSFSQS
Outline: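 Screening used HEK293 cells engineered with TRHR, with a brief 5 min room-temperature compound exposure preceding addition of TRH to 1 nM. The read-out was kinetic calcium-dye fluorescence, concentration-response from 15 doses in triplicate.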

[9] = target: Thyrotropin-releasing hormone receptor (Homo sapiens) (UniProt P34981); assay: qHTS assay to identify small molecule agonists of the thyrotropin-releasing hormone receptor (TRHR) signaling pathway (AID 1346891; calls by dose curve;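 further: HEK293 cells expressing TRHR with calcium dye readout; series mostly up to about 58 µM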)
Outline: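 Agonist-mode calcium mobilisation screen: TRHR-transfected HEK293 cells cultured overnight (18 h), dye-loaded for 2 h at 37 °C, exposed to compounds, and monitored by fluorescence for 3 min.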

[10] = Human pregnane X receptor (PXR) small molecule agonists, qHTS cell viability counter screen (AID 1346977); further: nearly all actives have a fitted effect of over 50% in size
Outline: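 Measures live-cell protease fluorescence (CellTiter-Fluor) in PXR-Luc HepG2 cells treated 24hr with compounds at 37C. Cells had 5hr to attach before pin transfer of DMSO solutions.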

[11] = Caspase-3/7 induction in HepG2 cells by small molecules, qHTS assay (AID 1346978); further: nearly all actives have a fitted effect of over 15% in size
Outline: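 Wild-type HepG2 cells, 2,000/well, settled 5 hr at 37 C and 5% CO2, then compound-treated for 17 hr; caspase-3/7 activity read by luminescent Caspase-Glo 3/7 after 30 min at room temperature.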

[12] = Caspase-3/7 induction in CHO-K1 cells by small molecules, qHTS cell viability counter screen (AID 1346979); further: nearly all actives have a fitted effect of over 35% in size
Outline: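 In the same wells as the caspase read, viability of compound-treated wild-type CHO-K1 cells was assessed using CellTiter-Fluor, added after 16hr at 37C and measured by fluorescence following 1hr further incubation.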

[13] = Caspase-3/7 induction in CHO-K1 cells by small molecules, qHTS assay (AID 1346980); further: nearly all actives have a fitted effect of over 15% in size
Outline: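 Wild-type CHO-K1 cells exposed to compounds for 17hr at 37 C, 5% CO2. Caspase-3/7 activity then measured by Caspase-Glo 3/7 luminescence after 30min at room temperature.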

[14] = Caspase-3/7 induction in HepG2 cells by small molecules, qHTS cell viability counter screen (AID 1346981); further: series mostly up to about 92 µM; nearly all actives have a fitted effect of over 30% in size
Outline: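 Multiplexed with the caspase-3/7 assay: HepG2 cells, 16 hr compound treatment, CellTiter-Fluor viability detection by fluorescence.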

[15] = target: Nuclear receptor subfamily 1 group I member 2 (Homo sapiens) (UniProt O75469); assay: Human pregnane X receptor (PXR) small molecule agonists, qHTS assay (AID 1346982); further: nearly all actives have a fitted effect of over 35% in size
Sequence of Nuclear receptor subfamily 1 group I member 2 (Homo sapiens) (O75469 whole entry, looked up): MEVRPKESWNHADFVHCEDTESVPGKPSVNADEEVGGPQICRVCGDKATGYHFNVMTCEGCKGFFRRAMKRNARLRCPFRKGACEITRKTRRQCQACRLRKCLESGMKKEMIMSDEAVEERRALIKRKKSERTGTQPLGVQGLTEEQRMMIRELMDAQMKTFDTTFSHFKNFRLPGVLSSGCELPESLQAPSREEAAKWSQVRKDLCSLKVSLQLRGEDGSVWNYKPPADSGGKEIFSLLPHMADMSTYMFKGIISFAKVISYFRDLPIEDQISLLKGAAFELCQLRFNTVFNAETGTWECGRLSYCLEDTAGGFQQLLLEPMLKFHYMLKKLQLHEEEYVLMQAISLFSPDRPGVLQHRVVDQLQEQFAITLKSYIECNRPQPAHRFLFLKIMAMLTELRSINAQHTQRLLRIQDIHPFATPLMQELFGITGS
Outline: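 We seeded PXR-Luc HepG2 cells in assay medium containing 5% charcoal-stripped FBS, added compounds 5 hr later, incubated 24 hr, and read luminescence with ONE-Glo reagent.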

[16] = target: Acetylcholinesterase (Homo sapiens) (UniProt P22303); assay: Acetylcholinesterase (AChE) small molecule antagonists: colormetric cell-based qHTS assay (AID 1347395; calls by dose curve; further: nearly all actives have a fitted effect of over 30% in size)
Sequence of Acetylcholinesterase (Homo sapiens) (P22303 whole entry, looked up): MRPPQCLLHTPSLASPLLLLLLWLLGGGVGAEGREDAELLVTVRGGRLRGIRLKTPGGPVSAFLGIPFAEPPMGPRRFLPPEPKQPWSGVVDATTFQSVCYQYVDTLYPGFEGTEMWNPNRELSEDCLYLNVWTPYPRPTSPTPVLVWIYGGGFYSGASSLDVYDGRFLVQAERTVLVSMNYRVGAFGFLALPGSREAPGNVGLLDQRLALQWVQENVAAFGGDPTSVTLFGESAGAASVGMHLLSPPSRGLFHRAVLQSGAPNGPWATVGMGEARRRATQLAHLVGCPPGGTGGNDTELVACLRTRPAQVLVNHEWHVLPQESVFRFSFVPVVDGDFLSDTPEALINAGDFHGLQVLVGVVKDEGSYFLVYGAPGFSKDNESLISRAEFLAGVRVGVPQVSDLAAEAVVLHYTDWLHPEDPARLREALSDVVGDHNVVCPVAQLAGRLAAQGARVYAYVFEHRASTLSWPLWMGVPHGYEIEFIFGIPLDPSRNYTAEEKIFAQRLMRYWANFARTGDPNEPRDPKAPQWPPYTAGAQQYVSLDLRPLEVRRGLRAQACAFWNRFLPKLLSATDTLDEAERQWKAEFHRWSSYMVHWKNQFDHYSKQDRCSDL
Outline: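 Endogenous AChE of human neuroblastoma SH-SY5Y cells was measured with an Ellman-type DTNB/acetylthiocholine mix. Compound pretreatment lasted 30 min at 37 C; substrate reaction ran 90 min at 37 C.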

[17] = qHTS assay to identify small molecule agonists of the progesterone receptor (PR) signaling pathway - cell viability counter screen (AID 1346799; calls by dose curve; further: nearly all actives have a fitted effect of over 45% in size)
Outline: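 Counter screen for cytotoxicity: compound-treated PR-UAS-bla HEK293T cells (16 hr, 37C, 5% CO2) were assayed with CellTiter-Glo, luminescence measured after 30 min at room temperature.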

Measured: Potency

O=C(CCl)NCO
inactive: [1] | [2] | [3] | [4] | [5] | [6] | [7] | [8] | [9] | [10] | [11] | [12] | [13] | [14] | [15] | [16]

CCOC(=O)COc1ccc(Cl)cc1Cl
inactive: [1] | [2] | [3] | [4] | [17] | [5] | [6] | [8] | [9] | [10] | [11] | [12] | [13] | [14] | [15] | [16]

CCOC(=O)c1ncn2c1CN(C)C(=O)c1c(I)cccc1-2
inactive: [1] | [2] | [3] | [4] | [17] | [5] | [7] | [8] | [9] | [10] | [11] | [13] | [15] | [16]

CCOc1cc(OP(=S)(OC)OC)nc(CC)n1
inactive: [1] | [2] | [3] | [4] | [5] | [6] | [7] | [8] | [9] | [10] | [11] | [12] | [13] | [14] | [15] | [16]

CC(C)N(Cc1ccccc1)C(=O)C(C)(C)C
inactive: [1] | [2] | [3] | [4] | [5] | [6] | [7] | [8] | [9] | [10] | [11] | [12] | [13] | [15] | [16]

CC(C)(N)Cc1ccccc1Cl
inactive: [1] | [2] | [3] | [5] | [6] | [7] | [8] | [9] | [10] | [11] | [12] | [13] | [14] | [15] | [16]

Clc1ccc(C(Cl)(Cl)Cl)cn1
inactive: [1] | [2] | [3] | [5] | [7] | [8] | [9] | [10] | [11] | [13] | [15] | [16]
